# KB-V1 MDR tox = qHTS assay for MDR1-selective chemotherapeutics: Primary screen using the drug-selected MDR subline cells KB-V1; KB-V1 MDR cells viability, CellTiter-Glo, 72 h; Potency, µM (doses to about 46.1 µM), hits mostly cytotoxic; hit rate 3.4% among 400,000; AID 1347076, 2019; further: on the % scale 0 is the no-effect control and ±100 the full control effect; nearly all actives have a fitted effect of over 60% in size
#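 Potencies derive from concentration-effect curves fitted to normalized luminescence (CellTiter-Glo) of KB-V1 cells treated for 72 h at 37 degrees C in phenol-red-free DMEM containing 10% FBS.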
# MCF10A rereplic = A quantitative high throughput screen for small molecules that induce DNA re-replication in MCF 10a normal breast cells | AID 624296, 2012 | MCF 10A DNA re-replication, Hoechst nuclear intensity, 48 h | Potency, µM (top dose mostly 46.1 µM), for the others: at the highest dose activity, positive = re-replication, hits mostly activators | hit rate 2.9% among 350,000; further: % of control where 0% means no effect; nearly all actives have a fitted effect of over 50% in size
# KB-3-1 tox = qHTS assay for MDR1-selective chemotherapeutics: Primary screen using the parental adenocarcinoma cell KB-3-1 | hit rate 1.4% among 400,000 | KB-3-1 viability, CellTiter-Glo ATP luminescence, 72 h | Potency, µM (titrated, usually from 46.1 µM), hits mostly cytotoxic; further: on the % scale 0 is the no-effect control and ±100 the full control effect; nearly all actives have a fitted effect of over 60% in size
#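 Using CellTiter-Glo luminescence, growth of non-resistant KB-3-1 adenocarcinoma cells is assessed 72 h after pin-tool compound addition at 37 °C. Normalized responses across the concentration series yield fitted curves.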
# Gal4-VP16 FLuc = VP16 counterscreen qHTS for inhibitors of ROR gamma transcriptional activity. hit rate 3.5% among 310,000. AID 2546, 2010. Potency, µM (highest dose often 53.6 µM), inactives show top-dose activity, negative = inhibition, most hits filed as inhibitors. Drosophila S2 Gal4-VP16 UAS-luciferase, luminescence, 20 h;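 further: Gal4-VP16 expression switched on by copper sulfate through the metallothionein promoter; on the % scale 0 is the no-effect control and ±100 the full control effect; nearly all actives have a fitted effect of over 50% in size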
# SW480 rerep = A quantitative high throughput screen for small molecules that induce DNA re-replication in SW480 colon adenocarcinoma cells; SW480 DNA re-replication, Hoechst DNA content imaging, 48 h; hit rate 1.8% among 340,000; Potency, µM (highest dose often 46.1 µM), without a hit: at the highest dose re-replication activation, usual class: activators; further: % of control where 0% means no effect; nearly all actives have a fitted effect of over 55% in size
#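 Cells (250 per well) received 23 nL compound or DMSO by pin tool and were kept 48 hr at 37 C, 5% CO2. Nuclei were then stained with Hoechst for 40 min and scanned for DNA content.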
# RORg inh = qHTS for inhibitors of ROR gamma transcriptional activity. Nuclear receptor ROR-gamma (Mus musculus), P51450. Drosophila S2 Gal4-RORgamma UAS-luciferase reporter, 20 h. Potency, µM (highest dose often 53.6 µM), without a hit: at the top dose activity change, negative = inhibition, most hits filed as inhibitors. hit rate 5.4% among 310,000. AID 2551, 2010; further: on the % scale 0 is the no-effect control and ±100 the full control effect; nearly all actives have a fitted effect of over 60% in size
# Target sequence (P51450 whole entry, looked up, the tested form may be a part): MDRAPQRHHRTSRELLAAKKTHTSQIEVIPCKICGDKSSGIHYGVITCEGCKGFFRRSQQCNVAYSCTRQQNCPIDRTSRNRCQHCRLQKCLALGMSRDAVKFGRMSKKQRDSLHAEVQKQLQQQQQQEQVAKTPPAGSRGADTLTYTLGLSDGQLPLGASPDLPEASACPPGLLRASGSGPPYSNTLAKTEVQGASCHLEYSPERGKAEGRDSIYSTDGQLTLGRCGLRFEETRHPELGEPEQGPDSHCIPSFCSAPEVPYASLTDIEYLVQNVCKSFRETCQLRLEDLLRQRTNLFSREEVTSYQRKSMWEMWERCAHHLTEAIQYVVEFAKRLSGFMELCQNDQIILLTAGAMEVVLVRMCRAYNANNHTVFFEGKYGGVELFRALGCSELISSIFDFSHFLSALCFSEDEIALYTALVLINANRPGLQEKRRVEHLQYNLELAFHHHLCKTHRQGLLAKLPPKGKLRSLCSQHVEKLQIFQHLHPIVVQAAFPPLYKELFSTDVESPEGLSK
#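 ROR gamma transcriptional activity was tracked as Gal4-UAS luciferase output in stably transfected Drosophila Schneider cells, with compound added 1 hr before 700 uM copper sulfate induction and a 20 hr ambient-temperature incubation.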
# * = called active by the depositor; i = inactive; ? = inconclusive; / = no result shown; [ ] = dose if it differs, or a comment. Hits are enriched below; roughly 10% of the tested compounds scored in any of these assays. The call rests on the fitted dose curve; in most records, active means well fitted curve in the direction sought with a large enough effect; inconclusive means small, poorly fitted or top-dose-only effect, or another doubt; inactive means no such curve, though single readings can be large; an effect the other way counts as inactive or inconclusive. Potency means the concentration at half of the fitted maximal effect.
SMILES,KB-V1 MDR tox,MCF10A rereplic,KB-3-1 tox,Gal4-VP16 FLuc,SW480 rerep,RORg inh
Cn1nnnc1SCC(=O)Nc1ccccn1,i,4.1%,i,13.6%,-3.6%,5.9%
CCCC(=O)Nc1cccc(NC(=O)c2ccc([N+](=O)[O-])cc2Cl)c1,i,-2.5%,i,-12.6%,-3.0%,-37.3%
O=CNc1cc(-c2cccc(F)c2)cn2c(-c3ccc(F)c(Cl)c3)cnc12,23.1µM*,/,?,/,/,/
O=[N+]([O-])c1ccc2c(c1)C=C/C2=C\c1ccc(C=S)cc1,?,/,i,/,/,/
O=C(Cn1ncc2c3ccccc3n(Cc3ccccc3)c2c1=O)NCCCN1CCCCC1,i,/,i,/,/,/
Cc1cc(C)cc(NC(=S)N2CCN(S(=O)(=O)c3ccccc3)CC2)c1,i,6.2%,i,?,-2.2%,11.2µM*
Cc1cnn(-c2cc(N/N=C/c3ccccc3Cl)ncn2)c1,i,11.9%,i,-5.9%,1.0%,33.0%
COc1ccc(-c2cc(C(F)(F)F)nc(SCC(=O)NCc3cccs3)n2)cc1,18.4µM*,21.7%,i,?,-6.9%,-44.4%
COc1cccc(-n2c(-c3ccccc3F)nc3c(cnn3-c3ccc(C)cc3)c2=O)c1,i,/,16.4µM*,/,/,/
S=C(NCCc1cccc(Cl)c1)NC1CCCCC1,?,0.8%,?,5.62µM*,?,4.47µM*
COc1cccc2c1CCc1c-2nc2ccccc2c1C(=O)O,i,?,i,10µM*,-5.0%,?
COc1ccc(S(=O)(=O)N2CC(C(=O)O)Oc3ccccc32)cc1 (centres undefined),i,-1.2%,i,0.5%,-10.1%,0.0%
O=C(CCN1CCN(c2ccccc2)CC1)N/N=C/c1ccc([N+](=O)[O-])o1,?,?,?,-20.3%,27.4%,17.8µM*
Cc1ccccc1NC1=NC2(CCCC2)N=C(N)N1,?,?,?,-10.4%,-6.1%,-15.6%
CC(C)(C)C(=O)N1CCN(S(=O)(=O)c2ccc3c(c2)OCCCO3)CC1,?,5.9%,14.6µM*,/,-8.7%,/
FC(F)Oc1ccc(NC(=S)NNc2ccnc3cc(Cl)ccc23)cc1,?,?,16.4µM*,-6.5%,11.6µM*,-2.7%
Cc1cc2c(nc1C)CCCN2C[C@@H](O)CN1CCN(C)CC1,/,/,/,-4.0%[10 µM],/,-24.4%[10 µM]
Cc1cc(C)cc(NC(=O)CSc2oc(-c3cccs3)nc2S(=O)(=O)c2ccc(Br)cc2)c1,i,/,i,/,/,/
CCc1ccc(NS(=O)(=O)c2ccc(OC)c3ncccc23)cc1,i,0.3%,i,-12.3%,-6.6%,15.3%
CC1(C(=O)NS(=O)(=O)c2ccc3c(c2)CCO3)CCN1C(=O)C1(c2ccc(Cl)cc2)CCC1 (centres undefined),i,/,i,/,/,/
Cc1nc2ncccn2c1-c1csc(Nc2ccc(O)cc2)n1,i,28.0%,14.6µM*,22.1%,8.2%,-41.5%
COc1ccccc1NC(=O)c1c(C)nc2ccccc2c1C(=O)O,i,-11.2%,i,-25.5%,-21.5%,12.4%
O=S(Cc1ccccc1)CC(O)(c1ccc(Cl)cc1)c1ccc(Cl)cc1 (centres undefined),20.6µM*,?,?,-16.0%,?,?
CC1=C(C(=O)N2CCOCC2)CC(CC(=O)NCCc2ccccn2)C(=O)N1Cc1ccccc1 (centres undefined),i,/,i,/,/,/
CCn1c(SCC(=O)Nc2cccc(S(=O)(=O)N(C)c3ccccc3)c2)nnc1C1CC1,20.6µM*,11.6%,i,/,2.8%,/
SMILES,KB-V1 MDR tox,MCF10A rereplic,KB-3-1 tox,Gal4-VP16 FLuc,SW480 rerep,RORg inh
COc1ccc(C2CC(c3ccc(C(F)(F)F)cc3)=NN2c2ccc(S(N)(=O)=O)cc2)cc1 (centres undefined),i,?,?,/,0.517µM*,/
O=C(N/N=C(/CC(=O)c1cccs1)C(F)(F)F)c1ccc(O)cc1,i,?,i,?,-2.3%,17.8µM*
C[n+]1c(-c2ccccc2)cc2c(=Cc3ccccc3)c3ccccc3n21,?,20.6µM*,?,/,?,/
CC(=O)Nc1nnc(COc2ccccc2)s1,i,-1.6%,i,-16.4%,18.4µM*,-1.7%
O=C(NCc1ccccc1)[C@]1(C(F)(F)F)C[C@H](CCC2CCCCC2)CCCO1,/,/,/,6.7%,/,-19.4%
CC(=O)c1ccc(N2CCN(S(=O)(=O)c3ccc4c(c3)CC(C)N4C(=O)C3CCC3)CC2)cc1 (centres undefined),i,/,i,/,/,/
Cc1cc2c(cc1C)N[C@]1(C[C@H]3CCCC(=O)N4CC[C@@H](C1)[C@@H]34)C(=NC1CCCCC1)N2,i,/,i,/,/,/
CCc1ccc(OCC(=O)Nc2ccc(Cl)c(-c3nc4ncccc4o3)c2)cc1,i,/,i,/,/,/
OCc1ccccc1O,/,0.5%,/,-6.2%,-5.5%,-0.9%
CCN1C/C(=C\c2cccc([N+](=O)[O-])c2)C(=O)/C(=C/c2cccc([N+](=O)[O-])c2)C1,?,2.59µM*,0.92µM*,0.7%,0.581µM*,29.5%
CN(c1ccccc1C(=O)NCc1ccco1)S(C)(=O)=O,i,-0.5%,i,12.9%,-3.8%,-29.0%
COc1ccc(C2CC(c3ccccc3C(F)(F)F)=NN2c2ccc(S(N)(=O)=O)cc2)cc1 (centres undefined),?,1.84µM*,?,/,0.731µM*,/
Cc1nn(-c2ccccc2)cc1/C=N/NC(N)=S,16.4µM*,?,?,4.47µM*,-2.6%[9.22 µM],2.51µM*
Cc1cccc(C(=O)Nc2cccc(C(=O)N/N=C/c3ccc4c(c3)OCO4)c2)c1,i,13µM*,13µM*,-5.3%,23.1µM*,20.6%
CCOc1cccc(-c2cc(NCCc3ccccn3)n3nccc3n2)c1,i,/,i,/,/,/
CCCn1c(NCc2ccccc2NS(=O)(=O)c2ccc(C)cc2)nc2ccccc21,16.4µM*,10.3µM*,?,-8.7%,?,-9.8%
CS(=O)(=O)Nc1cccc(-c2nccc(Nc3ccc(F)cc3)n2)c1,/,/,/,1.7%,/,?
COc1ccc(C(=O)CN2C3=NCCCN3c3ccccc32)cc1OC,i,-0.7%,i,-14.9%,0.259µM*,-5.5%
N#Cc1c(-n2ncnc2-c2cccc(Cl)c2)sc2c1CCCCC2,i,/,i,/,/,/
CCC(=O)Nc1nc2ccccc2n1Cc1ccc(C)cc1,i,18.0%,?,0.891µM*,0.3%[9.22 µM],0.398µM*
CC(C)N1CCc2c(sc(NC(=O)Cc3ccccc3)c2C(N)=O)C1,i,-3.4%,i,-0.7%,-3.9%,-24.5%

# Screening results from PubChem.
